Bioassay records: PubChem BioAssay, Sanford-Burnham Center for Chemical Genomics
CYP2C9 act: CYP2C9 (human) activation | recombinant CYP2C9, luciferin-H conversion, luminescence; stronger effect = higher value; factor 1 = untreated enzyme, 0 = blocked | P11712 | AID 1024 | hit rate 1.4% among 96,000 | activation factor at 5 µM;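 active means activation factor of 2 or more for CYP2C9 at a 5 µM dose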
CYP2C9 inhib: blocks human cytochrome P450 2C9; P11712; CYP2C9 Supersomes, luciferin-H conversion, luminescence; inhibition, % at 5 µM; hit rate 20% among 96,000;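 active means blocking of liver enzyme CYP2C9 beyond about 50% at 5 µM, limit read from the data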
CYP2C19 inhib: blocks human cytochrome P450 2C19; P33261; CYP2C19 Supersomes, luciferin-H EGE luminescence, 30 min; inhibition, % at 5 µM; hit rate 21% among 96,000;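 active means CYP2C19 inhibition above a set limit at 5 µM in the primary screen, cut at about 50% in these data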
CYP2C19 act: increases human CYP2C19 enzyme activity. P33261. recombinant CYP2C19, luciferin-H EGE luminescence; stronger effect = higher value; 0 = fully inhibited enzyme, 1 = untreated enzyme. activation factor at 5 µM. 96,000 tested, under 10 active;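 active means activation factor of at least 2 at 5 µM in the primary screen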
PLAP act: activators of human placental alkaline phosphatase. P05187. purified PLAP enzyme, luminescent substrate read-out; stronger effect = higher value. activation fold at 20 µM. hit rate 1.2% among 96,000. AID 696; in the data active means activation fold above about 2
Target sequence (P05187 whole entry, looked up): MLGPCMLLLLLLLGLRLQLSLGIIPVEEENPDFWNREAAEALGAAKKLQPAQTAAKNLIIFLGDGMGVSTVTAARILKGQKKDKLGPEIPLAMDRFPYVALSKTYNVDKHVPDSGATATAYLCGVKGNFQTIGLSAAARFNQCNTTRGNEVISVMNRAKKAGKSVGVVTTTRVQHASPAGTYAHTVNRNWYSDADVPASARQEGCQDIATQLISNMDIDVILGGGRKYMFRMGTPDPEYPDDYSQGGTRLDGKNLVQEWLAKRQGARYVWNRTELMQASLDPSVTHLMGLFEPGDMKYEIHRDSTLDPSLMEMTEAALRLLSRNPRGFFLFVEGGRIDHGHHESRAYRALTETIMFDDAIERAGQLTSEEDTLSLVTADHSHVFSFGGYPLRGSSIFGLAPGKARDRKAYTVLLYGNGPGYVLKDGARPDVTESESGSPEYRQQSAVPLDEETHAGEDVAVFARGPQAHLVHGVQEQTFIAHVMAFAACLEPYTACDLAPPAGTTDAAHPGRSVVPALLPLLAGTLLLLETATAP
A number is an active result; - = inactive; . = no result given. Only some compounds are listed: those with a hit (about 31% of all), similar ones and a draw of the others.

SMILES	CYP2C9 act	CYP2C9 inhib	CYP2C19 inhib	CYP2C19 act	PLAP act
CC(=O)Nc1ccc(S(=O)(=O)NC(CC(=O)NCCc2ccccc2)C(C)C)cc1 (stereo unspecified)	-	-	-	-	-
CCOC(=O)C(NCc1ccco1)(NC(=O)c1ccccc1)C(F)(F)F (stereo unspecified)	-	-	76	-	-
CCCCn1nc2cc(C(=O)NCc3ccc4c(c3)OCO4)ccc2c1OCC	-	66	59	-	-
Cc1cccc(-c2nc(CSCC(=O)N3CCN(Cc4ccc5c(c4)OCO5)CC3)c(C)o2)c1	-	-	70	-	-
Cc1cccc(Cc2c(C)nc3c(C(=O)N4CCN(Cc5ccc6c(c5)OCO6)CC4)cnn3c2C)c1	-	76	93	-	-
Cc1ccc(S(=O)(=O)N(Cc2ccccc2)Cc2ccco2)cc1	-	90	83	-	-
O=c1n(-c2ccccc2)c(=O)n(Cc2ccccn2)n1Cc1ccccn1	-	-	-	-	-
Cc1ccc2c(c1)C(c1ccncc1)=NNC(c1ccc(C(C)C)cc1)=N2	-	-	-	-	-
Cc1[nH]nc2c1C1(CCN(C(=O)OCc3ccccc3)CC1)C(C#N)=C(N)O2	-	-	67.5	-	-
COC(=O)c1ccc(NC(=O)CNS(=O)(=O)c2cccs2)cc1	-	-	65	-	-
COc1cccc(CNC(=O)CCS(=O)(=O)c2cccs2)c1	-	-	53	-	-
COc1cc2c(C(=O)N3CCN(c4ccccc4C)CC3)c(C)oc2cc1Br	-	71.8	59.7	-	-
CCS(=O)(=O)NCC(c1cccnc1)N1CCN(c2ccccc2OC)CC1 (stereo unspecified)	-	-	-	-	-
CC(C)N1C(=O)C2C(c3ccccc3O)NC(C)(C(=O)O)C2C1=O (stereo unspecified)	-	-	-	-	-
COc1cc(CNc2ccc3[nH]c(=O)[nH]c3c2)cc(Br)c1OCC(=O)NC(C)(C)C	-	-	51	-	-
S=c1[nH]nc(COc2ccccc2)n1/N=C/c1ccc(Br)s1	-	-	-	-	-
CC1=C(C(=O)OCC2CCCO2)C(c2ccc(C)o2)C2=C(CC(c3ccc(F)cc3)CC2=O)N1 (stereo unspecified)	-	-	-	-	-
Clc1ccc(-n2nnnc2CN2CCOCC2)cc1	-	-	-	-	-
NC(=O)NC(Cc1ccccc1)c1ccccc1 (stereo unspecified)	-	-	-	-	-
O=C(C1Cc2ccccc2CN1S(=O)(=O)c1cccs1)N1CCCCC1 (stereo unspecified)	-	-	-	-	-
CCOC(=O)c1ccc(S(=O)(=O)Nc2ccccc2-c2nnn(CC)n2)cc1	-	96	99	-	-
CCOC(=O)C(NC(C)=O)(Nc1ccc(S(=O)(=O)Nc2nccs2)cc1)C(F)(F)F (stereo unspecified)	-	-	-	-	-
Cc1ccc(S(=O)(=O)N2CCCC2c2nc3ccccc3s2)cc1 (stereo unspecified)	-	-	-	-	-
O=C(O)CCS(=O)(=O)Cc1ccccc1Cl	-	-	-	-	-
Cc1nn(C)c(C(=O)NNC(=S)Nc2ccc(F)cc2)c1[N+](=O)[O-]	-	52	-	-	.
SMILES	CYP2C9 act	CYP2C9 inhib	CYP2C19 inhib	CYP2C19 act	PLAP act
CCC(C)C(NC(=O)c1ccccc1NC(=O)c1ccco1)C(=O)NC1CCCCC1 (stereo unspecified)	-	-	-	-	-
Cc1nc(S(=O)(=O)N(C)c2ccccc2)c(C#N)c(C)c1Cl	-	-	-	-	-
O=C(NCCCN1CCCC1=O)c1cccnc1	-	-	-	-	-
O=S(=O)(Nc1ccc(Cc2ccncc2)cc1)c1ccc(Br)s1	-	100	72	-	-
COc1ccc(Cl)cc1N(CC(=O)Nc1cccc(SC)c1)S(C)(=O)=O	-	71.5	90.6	-	-
CCOCCCNS(=O)(=O)c1ccc2c(c1)oc(=O)n2CC(=O)OCC	-	-	-	-	-
O=c1cc(Cl)[nH]c(=O)n1CCNc1ncc(C(F)(F)F)cc1Cl	-	100	68	-	-
O=C(NCc1ccc(F)cc1)C1CC(=O)N(CCc2ccccc2)C1 (stereo unspecified)	-	-	-	-	-
Cc1cccc(C(=O)NC(=S)Nc2ccc(S(=O)(=O)N(C)c3ccccc3)cc2)c1	-	66	-	-	-
Fc1cccc(Cn2ccc(-c3ccc4c(c3)OCO4)n2)c1	-	86	95	-	-
COC(=O)CN(c1ccc(C)cc1)S(=O)(=O)c1ccc2c(c1)n(C)c(=O)c(=O)n2C	-	-	-	-	-
CC(C1CC1)N(C(=O)NC1CCS(=O)(=O)C1)c1ccccc1 (stereo unspecified)	-	-	-	-	-
